Records with an inconclusive call do not appear. Activity calls are given as the source filed them. Unless noted, the call rests on the fitted dose curve; in most records, active means well fitted curve in the direction sought with a large enough effect; inconclusive means small, poorly fitted or top-dose-only effect, or another doubt; inactive means no such curve, though single readings can be large; an effect the other way counts as inactive or inconclusive.
Experiments:
[1] = biological target: Luciferin 4-monooxygenase (Photinus pyralis) (UniProt P08659); assay: Biochemical firefly luciferase enzyme assay for NPC (AID 624030); further: nearly all actives have a fitted effect of over 70% in size; further: potency means the concentration at half of the fitted maximal effect
Outline: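 Counter-screen for direct inhibition of the luciferase enzyme by approved-drug library compounds, run at 10 nM enzyme in 50 mM Tris acetate (final). Luminescence was read within 5 min of enzyme-buffer addition and normalized to PTC124 versus DMSO (0%).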

[2] = S16 Schwann cell PMP22 intronic element firefly luciferase assay (AID 624032); further: nearly all actives have a fitted effect of over 30% in size; further: potency means the concentration at half of the fitted maximal effect
Outline: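 Rat S16 Schwann cells stably carrying a PMP22 intronic element-driven Fluc reporter were seeded overnight, then exposed to compounds for 24 h at 37 °C. Luminescence was normalized to PTC124 (positive control) and DMSO (0% activity).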

[3] = S16 Schwann cell PMP22 intronic element beta-lactamase assay (AID 624044; calls by dose curve; further: nearly all actives have a fitted effect of over 15% in size; further: potency means the concentration at half of the fitted maximal effect)
Outline: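 Rat S16 Schwann cells with beta-Lac driven by a PMP22 intronic element, compound-treated 24 h at 37 °C. LiveBLAzer FRET B/G read: 460 nm normalized to potassium clavulanate vs DMSO; 535 nm FRET as viability; concentration-effect curves classified.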

[4] = biological target: Glutaminase kidney isoform, mitochondrial (Homo sapiens) (UniProt O94925); assay: qHTS for Inhibitors of Glutaminase (GLS): LOPAC Validation (AID 624146); further: nearly all actives have a fitted effect of over 60% in size; further: potency means the concentration at half of the fitted maximal effect
Outline: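 Compounds were pin-transferred onto hKGA, after which L-glutamine (1 mM solution) and a detection mix of glutamate oxidase, HRP and Amplex Red were added. Initial and 30 min RT fluorescence reads were collected.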

[5] = qHTS of Trypanosoma Brucei Inhibitors: LOPAC Validation (AID 624147)
Outline: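 Luminescent Kinase-Glo Plus end-point after 45 min room-temperature reaction of T. brucei pyruvate kinase started with 130 uM ADP (final). Buffer TEA 50 mM pH 7.2 with KCl, MgCl2, BSA, Tween-20; titration-based qHTS with fitted concentration-effect curves.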

[6] = biological target: Glucagon-like peptide 1 receptor (Homo sapiens) (UniProt P43220); assay: qHTS of GLP-1 Receptor Agonists: LOPAC Validation (AID 624148);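 further: higher luminescence signal means agonism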
Outline: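 HEK293 cells stably co-expressing a cAMP-responsive luciferase reporter and a hypersensitive GLP-1R were plated 12 h at 37 °C and exposed to compounds for 4-6 hr at 37 °C, 5% CO2. Luminescence was read 12 min after adding detection reagent.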

[7] = S16 Schwann cell viability assay (CellTiter-Glo assay) (AID 624031); further: nearly all actives have a fitted effect of over 70% in size; further: potency means the concentration at half of the fitted maximal effect
Outline: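 Native S16 rat Schwann cells, 500-750 cells/well in DMEM with 10% FBS, dosed with compound after overnight culture and incubated 24h at 37 degree Celsius/5% CO2. Viability by CellTiter-Glo luminescence; % activity normalized to no-cell wells and DMSO-treated cells.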

Measured: Potency

Luciferin 4-monooxygenase (Photinus pyralis), sequence (P08659 whole entry, looked up): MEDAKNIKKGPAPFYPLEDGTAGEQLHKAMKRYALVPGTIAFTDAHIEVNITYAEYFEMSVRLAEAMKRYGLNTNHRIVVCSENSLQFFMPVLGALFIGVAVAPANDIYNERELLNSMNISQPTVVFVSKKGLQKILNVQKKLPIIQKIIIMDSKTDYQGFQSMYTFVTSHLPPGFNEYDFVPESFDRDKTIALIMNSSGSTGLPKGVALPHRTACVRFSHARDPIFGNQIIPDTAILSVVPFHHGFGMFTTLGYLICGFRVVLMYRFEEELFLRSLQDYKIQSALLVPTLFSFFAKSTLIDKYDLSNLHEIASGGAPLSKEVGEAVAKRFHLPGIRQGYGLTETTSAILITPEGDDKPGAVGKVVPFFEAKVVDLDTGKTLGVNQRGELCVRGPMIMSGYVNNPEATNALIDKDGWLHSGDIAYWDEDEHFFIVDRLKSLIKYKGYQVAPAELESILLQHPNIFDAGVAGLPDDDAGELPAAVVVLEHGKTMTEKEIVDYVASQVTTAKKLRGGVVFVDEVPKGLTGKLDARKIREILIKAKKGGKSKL
Glucagon-like peptide 1 receptor (Homo sapiens), sequence (P43220 whole entry, looked up): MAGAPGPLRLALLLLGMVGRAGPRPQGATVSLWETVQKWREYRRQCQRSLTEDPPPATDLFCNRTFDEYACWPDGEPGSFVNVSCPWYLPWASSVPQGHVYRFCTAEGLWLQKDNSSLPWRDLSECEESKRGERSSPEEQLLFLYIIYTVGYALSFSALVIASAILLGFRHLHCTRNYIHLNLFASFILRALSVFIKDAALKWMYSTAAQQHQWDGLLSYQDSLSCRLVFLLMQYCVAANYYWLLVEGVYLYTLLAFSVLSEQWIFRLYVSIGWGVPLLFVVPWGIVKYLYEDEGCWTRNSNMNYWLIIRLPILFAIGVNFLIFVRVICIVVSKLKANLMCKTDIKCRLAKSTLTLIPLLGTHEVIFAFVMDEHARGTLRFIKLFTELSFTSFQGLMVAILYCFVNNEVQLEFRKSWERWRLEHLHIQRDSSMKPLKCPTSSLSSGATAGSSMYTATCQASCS
Glutaminase kidney isoform, mitochondrial (Homo sapiens), sequence (O94925 whole entry, looked up, canonical isoform): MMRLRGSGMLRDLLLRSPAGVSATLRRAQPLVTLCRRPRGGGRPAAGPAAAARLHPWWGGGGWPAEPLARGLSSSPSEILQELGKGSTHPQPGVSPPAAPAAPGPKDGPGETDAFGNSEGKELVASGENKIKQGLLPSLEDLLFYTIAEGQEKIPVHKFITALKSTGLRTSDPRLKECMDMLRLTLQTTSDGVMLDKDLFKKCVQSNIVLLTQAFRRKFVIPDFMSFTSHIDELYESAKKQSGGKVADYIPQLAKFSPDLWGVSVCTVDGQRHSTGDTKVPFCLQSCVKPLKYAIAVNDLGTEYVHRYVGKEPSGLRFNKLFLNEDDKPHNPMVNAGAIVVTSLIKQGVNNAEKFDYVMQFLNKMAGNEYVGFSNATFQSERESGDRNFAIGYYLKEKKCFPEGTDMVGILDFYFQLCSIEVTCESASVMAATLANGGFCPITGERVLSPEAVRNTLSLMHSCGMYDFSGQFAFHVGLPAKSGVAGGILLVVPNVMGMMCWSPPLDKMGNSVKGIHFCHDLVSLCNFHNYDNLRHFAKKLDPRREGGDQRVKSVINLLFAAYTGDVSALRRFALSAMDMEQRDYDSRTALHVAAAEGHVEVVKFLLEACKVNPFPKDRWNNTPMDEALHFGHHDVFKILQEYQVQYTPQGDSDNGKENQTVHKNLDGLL

C[N+]1(C)C2CCC1CC(OC(=O)c1c[nH]c3ccccc13)C2 (centres undefined)
inactive: [1] | [2] | [3] | [4] | [5] | [6]

C[C@@H](Cc1ccccc1)NCCC(c1ccccc1)c1ccccc1
inactive: [1] | [2] | [3]

CCCN(CCC)C1Cc2cc(OC)c(OC)cc2C1
inactive: [4] | [5] | [6]

COc1cc(CC(C)N)c(OC)cc1I (centres undefined)
inactive: [4] | [5] | [6]

NCCc1ccc(S(=O)(=O)F)cc1
inactive: [4] | [5] | [6]

CCNC(C)Cc1cccc(C(F)(F)F)c1 (centres undefined)
inactive: [1] | [7] | [2] | [3]

C[C@@H]1O[C@H](C[N+](C)(C)C)CS1
inactive: [4] | [5] | [6]

O=C1CC[C@@]2(O)C3Cc4ccc(O)c5c4C2(CCN3CC2CC2)[C@H]1O5 (some centres undefined)
inactive: [1] | [2] | [3] | [5] | [6]

c1csc(C2(N3CCCCC3)CCCCC2)c1
inactive: [1] | [2] | [3]

CC12NC(Cc3ccccc31)c1ccccc12 (centres undefined)
inactive: [1] | [2] | [3] | [4] | [5] | [6]

CCCC[N+]1(C)C2CC(OC(=O)[C@H](CO)c3ccccc3)CC1C1OC12 (some centres undefined)
inactive: [4] | [5] | [6]

O[C@H]1[C@H]2[C@H](O)CCCN2C[C@H]1O
inactive: [1] | [2] | [3]

[Cl-].[Cl-].[Hg+2]
active: [1] 12.8 µM | [2] 0.809 µM | [3] 3.16 µM

CNC(=O)OCC[N+](C)(C)C
inactive: [1] | [2] | [3]

O=C1CN=C(c2ccccc2)c2cc(Cl)ccc2N1CC1CC1
inactive: [1] | [7] | [3]

CN1C2CCC1CC(OC(c1ccccc1)c1ccccc1N)C2 (centres undefined)
inactive: [4] | [5] | [6]

Cc1sc2ccccc2c1CC1=NCCN1
inactive: [1] | [2] | [3] | [4] | [5] | [6]

C=CCN(C1=NCCN1)c1c(Cl)cccc1Cl
inactive: [1] | [7] | [2] | [3] | [4] | [5] | [6]

c1ccc(C2(N3CCCC3)CCCCC2)cc1
inactive: [1] | [7] | [3]

CC(C)[C@@]1(NC(=O)[C@@H]2C[C@@H]3c4cccc5[nH]cc(c45)C[C@H]3N(C)C2)O[C@@]2(O)[C@@H]3CCCN3C(=O)[C@H](Cc3ccccc3)N2C1=O
inactive: [1] | [6]

O=c1c2ccccc2[se]n1-c1ccccc1
active: [1] 8.09 µM | [7] 12.8 µM | [2] 28.7 µM | [4] 2.82 µM
inactive: [3] | [6]

CC(N)[C@H](O)c1ccc(O)c(O)c1 (some centres undefined)
inactive: [4]

C=CCN1CCC23c4c5ccc(O)c4O[C@H]2C(=O)CC[C@@]3(O)C1C5 (some centres undefined)
inactive: [1] | [5] | [6]

C[C@@H]1O[C@@H](O[C@H]2C[C@@H](O)[C@]3(CO)[C@@H]4C(CC[C@]3(O)C2)[C@@]2(O)CC[C@H]([C@@H]3COC(=O)C3)[C@@]2(C)C[C@H]4O)[C@H](O)[C@H](O)[C@H]1O (some centres undefined)
inactive: [4] | [5] | [6]

CN1c2ccccc2C(NCCCCCCC(=O)O)c2ccc(Cl)cc2S1(=O)=O (centres undefined)
inactive: [1] | [7] | [2] | [3]

O=[N+]([O-])c1cc(I)c(O)c(I)c1
inactive: [2]

N=C(N)c1ccc(CS(=O)(=O)F)cc1
inactive: [4] | [6]

CC(C)(O)[C@@H]1C2OC(=O)[C@@H]1[C@]1(O)C[C@H]3O[C@]34C(=O)O[C@H]2[C@]14C (tested in a mixture with another compound)
inactive: [4] | [6]

N#CCCN
inactive: [4] | [6]

CCOC(=O)c1ncn2c1[C@@H]1CCCN1C(=O)c1cc(OC)ccc1-2
inactive: [4] | [5] | [6]

CN1CCc2cc(O)cc3c2[C@H]1Cc1ccc(O)c(O)c1-3
active: [4] 2.24 µM
inactive: [6]

CCn1cnc2c(Nc3cccc(Cl)c3)nc(N[C@@H]3CCCC[C@@H]3N)nc21
inactive: [4] | [6]

CCN1C[C@@]2(COC)C3[C@@H](OC)C4[C@@H]1C3([C@@H]1C[C@]3(O)[C@H](OC(=O)c5ccccc5)[C@@H]1[C@]4(OC(C)=O)[C@@H](O)[C@@H]3OC)[C@H](OC)C[C@H]2O
inactive: [4] | [5] | [6]

CCCN1CC[C@@H]2c3cc(O)ccc3CC[C@@H]21
inactive: [5] | [6]

CCCN1CCc2cc(O)cc3c2[C@H]1Cc1ccc(O)c(O)c1-3
inactive: [5] | [6]
active: [4] 1.41 µM

From PubChem BioAssay (NCATS)
